Dicer inh = blocks human Dicer maturation of pre-miR-21. AID 1347074. cat-ELCCA pre-miR-21 Dicer processing, chemiluminescence; active compounds read high. actives 6% (n = 47,000). z-score at 25 µM. Q9UPY3; in the data active = z-score above about 3, passing the limit was not always enough;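 note: higher signal means more uncleaved substrate so more Dicer inhibition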
Each line names hits and unclear results; the compound was inactive in the other large screens. This excerpt belongs to a sample that is enriched for hits.

CCSc1nc(-c2ccc(Cl)cc2)[nH]c(=O)n1	none
CCOC(=O)c1c(NC(=O)C2Cc3ccc(C)cc3C(=O)O2)sc2c1CCCC2 (stereo not given)	none
Cc1cc(C)cc(-c2nc(-c3ccccc3)no2)c1	Dicer inh 4.7
COc1ccc(C2CC(=O)C3=C(C2)NC(C)=C(C#N)C3c2ccc(OC)c(OC)c2)cc1 (stereo not given)	none
CC(C)(C)c1ccc(/C=C/C(=O)Nc2ccc3c(c2)OCCO3)cc1	none
O=C1CSC(c2cccnc2)N1CCc1ccc(Cl)cc1 (stereo not given)	none
O=C(CSC1=NCCS1)Nc1nccs1	Dicer inh 4
Clc1ccc(Cc2nc(-c3ccccc3)cs2)cc1	none
CN(c1cnn(-c2ccc(Cl)cc2Cl)c(=O)c1Cl)n1cccc1	none
COc1ccc(/C=C/c2nc(-c3ccncc3)no2)cc1OC	none
O=C(CSc1nc2ccccc2nc1N1CCCCC1)N1CCN(C2CCCC2)CC1	none
CCOC(=O)c1cc(CC)sc1NC(=O)c1ccccc1C(=O)O	none
CCOC(=O)C1CN(C2CCCCC2)C(=O)C1=O (stereo not given)	Dicer inh 5.1
COc1ccc(C2Nc3ccccc3NC3=C2C(=O)CC(c2ccccc2)C3)cc1O (stereo not given)	none
COc1ccccc1C1CC(=O)C2=C(C1)NC(C)=C(C(=O)OC(C)C)C2c1coc2ccccc2c1=O (stereo not given)	none
COc1ccc(S(=O)(=O)Nc2cc(Cl)c3oc(=O)sc3c2)cc1	Dicer inh 8.94
CCOC(=O)C1=C(C)N=C2SCC(=O)N2C1c1ccc(O)cc1 (stereo not given)	none
OC(COc1ccc(-c2csnn2)cc1)CN1CCN(C(c2ccccc2)c2ccccc2)CC1 (stereo not given)	none
C/C(=N/Nc1nc2c(c(=O)n(C)c(=O)n2C)n1C/C=C\c1ccccc1)c1ccc(Cl)cc1	none
O=C1Nc2c(Cl)ccc(Cl)c2C1=O	none
O=C(O)/C=C/c1ccc(O)c(O)c1	none
CCN(CC)c1ccc(C2C(C(=O)OC)=C(C)Nc3ncnn32)cc1 (stereo not given)	none
Cc1onc(-c2c(Cl)cccc2Cl)c1C(=O)N(C)c1nnc(C(F)(F)F)s1	none
Cc1nc2ccccn2c1C(=O)NNS(=O)(=O)c1ccc(CNC(=O)c2ccccc2)s1	none
Cc1cc(OS(=O)(=O)CS(=O)(=O)Oc2cc(C)c(Cl)c(C)c2Cl)c(Cl)c(C)c1Cl	none
C=CCOC(=O)C1=C(C)NC2=C(C(=O)CC(C)(C)C2)C1c1ccccc1OCCCC (stereo not given)	none
CC(C)(C)c1ccc(NC(=O)CCC(=O)N(Cc2ccccc2)Cc2ccccc2)cc1	none
Nc1ncnc2c1ncn2CCc1ccccc1	none
COC(=O)c1c(C)oc2cc(Br)c(OCc3cccc(F)c3)cc12	none
COc1ccc(C(C(C)=O)C(C)=O)c(C(=O)O)c1	none
COC(=O)c1sc(SC)c2c1CC(C)(C)C/C2=N/OC(=O)c1ncc(C(F)(F)F)cc1Cl	none
COc1cc(C(F)(F)F)c(-c2noc(=O)n2-c2ccc(C)cc2C)cn1	none
CCS(=O)(=O)Nc1cc2c(C(=O)O)c(C)n(S(=O)(=O)CC)c2cc1OC	none
NC1=NC(c2cccc(F)c2)n2c(nc3ccccc32)N1 (stereo not given)	none
Fc1cccc(Cl)c1CO/N=C/c1ccc(Cl)cc1Cl	none
CCOC(=O)C(=CNNS(=O)(=O)c1ccc(Cl)cc1)C(=O)OCC	none
Cc1oc(-c2cccs2)cc1C(=O)NCCNc1nccc(C(F)(F)F)n1	none
c1cnc2c(OCCN3CCCCC3)cccc2c1	none
CSC(N)=Nc1csc(C(F)(F)F)c1-c1ccccc1	none
CCOC(=O)c1c(C)n(-c2ccccc2)c2cc(Br)c(O)cc12	Dicer inh 3.7
O=C(CSc1nnc(-c2ccco2)n1-c1ccc(OCc2ccccc2)cc1)c1ccccc1	none
COc1ccc(C2Oc3ccccc3C3CC(c4ccccc4O)=NN32)cc1 (stereo not given)	none
CN(CCOC(=O)c1cccs1)C(C)(C)C	none
Cc1ccccc1CN1C(=O)C(O)(CC(=O)c2cccnc2)c2cc(Cl)ccc21 (stereo not given)	none
COc1ccc(C(=O)Oc2ccc3c(=O)c(Oc4ccccc4Br)coc3c2)cc1	none
Oc1c(C(c2ccncc2)N2CCOCC2)cc(Cl)c2cccnc12 (stereo not given)	none
O=C1c2ccccc2C(=O)N1CNc1ccc(Oc2ccc(Cl)cc2)cc1	none
C=CCN(c1ccccc1C1=N/C(=C\c2ccccc2Cl)C(=O)O1)S(=O)(=O)c1ccc(C)cc1	none
COC(=O)C1=C(C)NC2=C(C(=O)CC(c3ccccc3)C2)C1c1ccccc1OC(C)C (stereo not given)	none
COC(=O)c1ccc(C2Nc3c(C)cc(C)cc3-c3cc(C)nn32)cc1 (stereo not given)	none
Cc1cc(-n2c(=S)[nH]c3sc(C)c(C)c3c2=O)n(-c2ccccc2)n1	Dicer inh 3.2
Cc1ccc(C)n1-c1ccc(-n2c(C)ccc2C)cc1	none
O=C(Nc1cccc(C(F)(F)F)c1)N1CCOC12CCCCC2	none
CCOCCOC(=O)C1=C(C)NC2=C(C(=O)CC(c3cccs3)C2)C1c1ccc(O)c(OC)c1 (stereo not given)	Dicer inh 5
O=C(COc1ccccc1Br)c1ccc(O)cc1O	Dicer inh 3.2
CC1(C)CC(=O)C=C(SCc2cccc(Cl)c2)S1	Dicer inh 4.51
Cc1ccc(S(=O)(=O)N2CCCOC2)cc1	Dicer inh 3.82
Nc1c(C(=O)Nc2ccccc2F)sc2nc(-c3cccs3)cc(C(F)(F)F)c12	none
CCOCCOC(=O)C1=C(C)NC2=C(C(=O)CC(c3cccs3)C2)C1c1cccc(O)c1 (stereo not given)	Dicer inh 3.4
CC1CCC2C(=O)N(c3cccc(O)c3)C(=O)C2C1 (stereo not given)	none
COc1ccc(C(=O)NNS(=O)(=O)c2ccc(CNC(=O)c3ccc(Cl)cc3)s2)cc1OC1CCCC1	none
